NPC1 prom act: activators of NPC1 promoter; Huh7 NPC1 promoter luciferase reporter, 24 h; Potency, µM (highest dose often 9.22 µM), without a hit: at the top dose activation, most hits filed as activators; actives 2.4% (n = 320,000); also: % of control where 0% means no effect; nearly all actives have a fitted effect of over 60% in size
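Huh7 reporter cells (NPC1 promoter driving luciferase) are dosed with compound for 24 h at 37 °C, 5% CO2; luciferase detection reagent is then added and luminescence measured after 10 min at ambient temperature.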
FLuc counter: counter-screen for miR-21 project: firefly luciferase inhibitors or activators | Potency, µM (highest dose often 57.5 µM), for the others: top-dose activity change, negative = inhibition, hits mostly inhibitors | actives 6.9% (n = 360,000) | AID 588342 | purified FLuc, Km substrates, luminescence inhibition;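 also: plate controls were vehicle for no effect and reference inhibitor for full effect; nearly all actives have a fitted effect of over 55% in size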
Target sequence (P08659 whole entry, looked up): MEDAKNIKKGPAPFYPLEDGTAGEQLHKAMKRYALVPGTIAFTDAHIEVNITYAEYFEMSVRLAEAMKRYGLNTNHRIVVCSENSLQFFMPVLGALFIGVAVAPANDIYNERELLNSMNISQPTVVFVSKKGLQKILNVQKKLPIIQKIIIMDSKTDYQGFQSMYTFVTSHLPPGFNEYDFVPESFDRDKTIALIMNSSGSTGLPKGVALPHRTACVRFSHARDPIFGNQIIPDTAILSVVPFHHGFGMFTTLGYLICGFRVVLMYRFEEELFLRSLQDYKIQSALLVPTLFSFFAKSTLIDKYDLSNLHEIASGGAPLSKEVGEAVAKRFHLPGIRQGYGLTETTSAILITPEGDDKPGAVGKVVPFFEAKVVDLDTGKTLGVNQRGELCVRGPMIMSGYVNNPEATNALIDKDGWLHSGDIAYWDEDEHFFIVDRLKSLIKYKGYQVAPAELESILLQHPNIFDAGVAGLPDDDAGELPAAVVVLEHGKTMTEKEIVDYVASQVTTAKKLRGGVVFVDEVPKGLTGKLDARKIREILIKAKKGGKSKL
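Biochemical qHTS of compounds, final roughly 60 µM downward over six points, against 10 nM purified firefly luciferase using Km concentrations of substrates (10 uM D-luciferin, 10 uM ATP) in Tris acetate pH 7.5 buffer; luminescence output.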
SMN2 splice up: increases expression of the SMN2 splice variant; HEK293 SMN2-luciferase splicing reporter, luminescence, 30-36 h; Potency, µM (top dose mostly 46.1 µM), for inactives: at the top dose activity change, positive = activation, actives largely listed as activators; actives 2.8% (n = 210,000); AID 1458; also: % of control where 0% means no effect; nearly all actives have a fitted effect of over 55% in size
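HEK293 cells carry an SMN2 […]–luciferase reporter in which exon 7 inclusion puts luciferase in frame. Cells were plated 10-12 h before compound addition, then incubated 30-36 h at 37C. ONE-Glo luminescence was read; sodium butyrate at 4.5 mM final served as control.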
ELG1 genotoxic: genotoxicity induction in ELG1-luciferase HEK293T cells. AID 504466. actives 1.3% (n = 330,000). Potency, µM (top dose mostly 46 µM), inactives show at the top dose activity change, positive = activation, actives largely listed as activators. HEK293T ELG1-luciferase reporter, luminescence, 16 h; also: % of control where 0% means no effect; nearly all actives have a fitted effect of over 60% in size
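Luminescence read-out: rising ELG1-luciferase signal, reflecting elevated ELG1 protein under genetic stress, flags genotoxic compounds. Cells were treated for 16 hr at 37 °C before ONE-Glo detection.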
ELG1 repair inh: inhibitors of ELG1-dependent DNA repair in HEK293T cells | HEK293T ELG1-luciferase reporter, luminescence, 16 h; DNA damage induced by 5-fluorouridine | actives 2.3% (n = 330,000) | AID 504467 | Potency, µM (highest dose often 46.1 µM), for the others: top-dose activity change, negative = inhibition, most hits filed as inhibitors; also: % is scaled to controls: 0 for no effect and ±100 for the full control effect; nearly all actives have a fitted effect of over 55% in size
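In this reporter screen, reduction of luminescence relative to DMSO vehicle indicated activity. Compounds and 5-fluorouridine were added together to 2,000 cells per well, incubated for 16 hr at 37 °C, then developed with ONE-Glo.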
Rab9 prom act: activators of Rab9 promoter; actives 2.8% (n = 320,000); AID 485297; Potency, µM (series often up to 9.22 µM), for inactives: top-dose activation, negative = inhibition, usual class: activators; Huh7 Rab9 promoter-luciferase reporter, luminescence, 24 h; also: % of control where 0% means no effect; nearly all actives have a fitted effect of over 60% in size
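Cells were plated at 1500 per well in reduced-serum medium with 10% FBS and left 2 h. Compound in DMSO was then added for 24 h at 37 °C. Reporter signal was read by luminescence after 10 min with luciferase detection reagent.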
The depositor's hits bear a star; u = inconclusive; x = no result shown; [ ] = dose if it differs, or a comment. Sampled rows, rich in hits. Any-hit rate of the full collection: about 9.2%. Calls follow the shape of the dose curve; as a rule, active = well fitted curve in the direction sought with a large enough effect; inconclusive = small, poorly fitted or top-dose-only effect, or another doubt; inactive = no such curve, though single readings can be large; an effect the other way counts as inactive or inconclusive. Potency is read from the fitted curve at half-maximal effect.

SMILES	NPC1 prom act	FLuc counter	SMN2 splice up	ELG1 genotoxic	ELG1 repair inh	Rab9 prom act
CC(C)c1ccc(OCc2ccc(C(=O)N3CCCC3)o2)cc1	u	16.9µM*	x	u	u	2µM*
COc1ccc(/C=C/C(=O)Nc2cccc(S(=O)(=O)NC3=NCCCCC3)c2)cc1	u	0.675µM*	x	8.8%	u	26.9%
Cc1cc(OC(C)C(=O)Nc2cccc(-c3nc4ccccc4o3)c2)cc(C)c1Cl (stereo not drawn)	x	-10.8%	x	x	x	x
Cc1ccc(-c2nnc(SCCC(=O)N3CCOCC3)o2)cc1	21.2%	19µM*	13.9%	8.3%	u	26.2%
COc1ccc2cnnc(SCC(=O)Nc3ccccc3)c2c1OC	5.3%	-2.3%	-13.6%	1.3%	u	-3.3%
CCOc1cc(N(CC)CC)ccc1/C=C(/C#N)c1nc2ccccc2[nH]1	4.9%	9.53µM*	-46.7%	-0.4%	u	u
CCn1cc(C(=O)NCc2ccc(C)cc2)c(=O)c2cc(S(=O)(=O)N(C)C3CCCCC3)ccc21	x	0.0%	-23.6%	x	x	x
Cc1ccccc1CN1C(=O)c2ccccc2S1(=O)=O	23.6%	4.2%	x	-6.4%	-2.6%	3.2%
O=C(OCc1ccc(Cl)c(Cl)c1)c1cccnc1Cl	-3.4%	u	x	1.7%	12.5%	-5.1%
COc1ccc(OCC(=O)Nc2ccc(N3CCN(C(=O)c4ccccc4)CC3)c(Cl)c2)cc1	-17.2%	-0.6%	x	-20.3%	11.6µM*	-17.9%
CC(C)Cc1nc2oc3c(NCC(C)O)ncnc3c2c2c1CCCC2 (stereo not drawn)	-3.5%	u	x	-7.0%	14.6µM*	6.8%
COC(=O)c1c(Oc2ccc(C(C)=O)cc2)nnc(-c2ccccc2)c1-c1ccccc1	x	-15.3%	99.9%	x	x	x
O=C(CCN1C(=O)/C(=C/c2ccccc2Cl)SC1=S)N1CCCC1	-21.7%	26.9µM*	x	-9.0%	u	-27.2%
CC(C)CN(C(=O)c1ccc(=O)n(C)n1)c1nc2ccccc2s1	22.2%	-16.6%	20µM*	3.9%	u	26.4%
O=C(/C=C/c1ccc(S(=O)(=O)N2CCOCC2)cc1)Nc1ccc(F)c(F)c1F	x	x	x	-2.9%	20.6µM*	x
CCN(c1ccccc1)S(=O)(=O)c1ccc(NC(=O)c2cc(=O)c3ccc(C)c(C)c3o2)cc1	x	-3.8%	-2.8%	x	x	x
C[C@H]1CN([C@@H](C)CO)C(=O)c2cc(NC(=O)C3CCCCC3)ccc2O[C@H]1CN(C)C(=O)Nc1ccc2c(c1)OCO2	x	x	x	0.7%	1.3µM*	x
CCCCCN1C=CC(=C2C(=O)c3ccccc3C2=O)C=C1	0.126µM*	0.0675µM*	-100.3%	-12.6%	u	0.0158µM*
N#CCc1nn2c(-c3ccccc3)ccnc2c1C#N	-3.6%	-3.2%	x	-15.0%	1.1%	-3.7%
Cc1ccc(OCCN(C)C(=O)C2CCC(=O)N(CCCN3CCCC3=O)C2)cc1 (stereo not drawn)	-0.2%	-0.8%	x	2.5%	-0.4%	-1.5%
O=C(NCc1ccc2c(c1)OCO2)Nc1cccc(Cl)c1	28.2%	u	x	u	u	25.5%
Cc1ccc(NC(=O)c2cccc(C(=O)Nc3ccc(C)cc3C(=O)O)c2)c(C(=O)O)c1	-0.5%	26.9µM*	x	-10.6%	u	-3.9%[1.84 µM]
Cc1ccc(NC(=O)NCC2CC2(Cl)Cl)cc1 (stereo not drawn)	2.24µM*	10.7µM*	x	u	u	3.55µM*
Cc1ccc(-c2cnc3c(Cl)c(C)nn3c2)cc1	u	1.35µM*	3.16µM*	u	u	0.447µM*
COc1ccc(OCC(=O)Nc2nc3ccc(NC(C)=O)cc3s2)cc1	6.5%	-14.6%	8.5%	12.0%	u	18.6%
SMILES	NPC1 prom act	FLuc counter	SMN2 splice up	ELG1 genotoxic	ELG1 repair inh	Rab9 prom act
O=C(N/N=C1\CCc2ccccc21)c1ccncc1	u	21.3µM*	20µM*	u	u	u
COCCn1c(SCC(=O)c2c(-c3ccccc3)n(C)c3ccccc23)nnc1-c1ccncc1	-0.8%	1.3%	16.2%	-0.3%	u	-9.8%
O=c1c2cc(F)ccc2sn1-c1ccc(F)cc1	17.3%	u	x	-0.4%	18.9%	29.5%
Cc1cc(C)n(C(C)CNS(=O)(=O)c2ccc(C)c(C)c2)n1 (stereo not drawn)	-1.4%	3.5%	x	-0.3%	-2.2%	-4.6%
O=c1cc(-c2ccc([N+](=O)[O-])cc2)nc2cc(-c3ccc(F)cc3)[nH]n12	-4.1%	u	19.1%	-0.7%	-0.5%	-3.5%
Cn1cc(S(=O)(=O)N2CCc3ccccc32)cc1C(=O)Nc1ccc(C(F)(F)F)cc1	x	-1.2%	x	x	x	x
O=C(Cn1nc(C(F)(F)F)cc1C1CC1)NCc1ccccc1F	-0.9%	-0.7%	10.0%	-3.0%	-16.1%	-1.0%
COC(=O)Cn1ncc2c(C)n(Cc3ccccc3)c(C)c2c1=O	u	12µM*	17.8µM*	20.6µM*	u	u
CCN(CC)c1ccc(-c2nn3c(-c4cccnc4)nnc3s2)cc1	-22.8%	21.3µM*	2.2%	-7.0%	-13.0%	-20.2%
Nc1ncnc2nc(SCC(=O)Nc3ccccc3F)[nH]c12	-0.3%	1.0%	x	13.5%	10.8%	12.6%
Cc1nn2c(-c3ccncc3)ccnc2c1Cl	-4.8%	-1.8%	-3.3%	7.0%	18.3%	-4.1%
c1ccc(-c2ccccc2OCCOCCN2CCOCC2)cc1	-3.3%	7.1%	x	-7.1%	15.5%	3.6%
CN1CCN(C(=O)/C(=C/c2cccs2)NC(=O)c2ccco2)CC1	-4.0%	-2.6%	-9.9%	-1.2%	-24.9%	-8.4%
COc1ccc(OC)c(C2c3c(-c4ccc(Br)cc4)n[nH]c3C(=O)N2c2ccc(Cl)cc2)c1 (stereo not drawn)	x	1.1%	-16.0%	x	x	x
COc1ccc(-c2cc3c(=O)n(CC(=O)Nc4cc(F)ccc4F)ccn3n2)cc1OC	x	-13.6%	x	x	x	x
COc1ccc(-c2ccc3ccccc3n2)cc1	0.708µM*	1.2µM*	12.6µM*	0.92µM*	u	0.398µM*
Cc1cc(O)c(C=Nc2ccc(N3CCOCC3)cc2)c(C)c1Cl	0.4%	4.78µM*	x	-1.1%	-4.8%	5.0%
COc1ccccc1NS(=O)(=O)c1cccc(NC(=O)Nc2ccccc2)c1	-2.3%	u	-29.0%	-5.2%	u	-0.3%
O=C(N/N=C1\CCc2ccccc21)c1ccccc1O	0.631µM*	1.69µM*	1.12µM*	u	u	0.794µM*
O=C(Oc1ccccc1)c1ccc(NC(=O)c2ccco2)cc1	21.7%	2.69µM*	8.5%	u	u	29.6%
Cn1cccc1C(=O)N/N=C/c1c(Cl)cccc1Cl	2.51µM*	10.7µM*	x	16.4µM*	u	2.82µM*
COC(=O)[C@H](CCSC)NC(=O)Nc1ccc(S(N)(=O)=O)cc1	-4.0%	-1.2%	x	0.2%	6.5%	1.0%

High-throughput results (PubChem)
